Experimental findings from PubChem BioAssay (Tox21) are described below.

Assay [1] in a line: qHTS assay to identify small molecule agonists of H2AX (AID 1224845; active means well fitted activation curve with a large enough effect in the signal ratio in the repeat runs, not every such curve was filed as active; the % refers to the signal ratio). Put shortly:
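Wild-type CHO-K1 cells, plated overnight, exposed 3hr at 37C to 15 concentrations (0.76% DMSO final). Lysed, then HTRF anti-pH2AX (S139) cryptate and anti-H2AX-d2 antibodies, 24 hr room temperature; 665/620 nm emission read.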

Assay [2] is described as follows: qHTS assay to identify small molecule agonists of the hypoxia (HIF-1) signaling pathway (AID 1224846; active means well fitted activation curve with a large enough effect in the signal ratio in the repeat runs, not every such curve was filed as active; the % refers to the signal ratio). Put shortly: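 Hypoxia-pathway activation was scored as increased beta-lactamase from an HRE-controlled reporter in ME-180 cells; plated at 2,000 cells per well with 0.5% dialyzed FBS, they were exposed 17 hrs to compounds and then given CCF4-AM.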
On the technique in general: Quantitative high-throughput screening tests each substance at several concentrations.

Assay [3] is described as follows: qHTS assay to identify small molecule agonists of H2AX - cell viability counter screen (AID 1224847; calls by dose curve; further: top concentration of the series differs between compounds; nearly all actives have a fitted effect of over 30% in size). In outline: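 Cells plated first: CHO-K1, 1000 per well in 10% FBS medium, incubated overnight at 37C. Then 15-point compound titration added (final DMSO 0.76%) for 3 hr. Finally CellTiter-Glo added and luminescence read.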
Assay [4] in a line: qHTS RealTime-Glo MT Cell Viability Assay in HepG2 cells - 24 hour (AID 1224867). Further: nearly all actives have a fitted effect of over 50% in size. In outline: (§1)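 Real-time, nonlytic viability: 600 HepG2 cells/well mixed with NanoLuc enzyme plus prosubstrate; 5 h settle, compound (DMSO) added by pintool; luminescence monitored over 40 h at 37 C.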
Assay [5] in a line: qHTS RealTime-Glo MT Cell Viability Assay in HEK293 cells - 32 hour (AID 1224868). Further: top concentration of the series differs between compounds; nearly all actives have a fitted effect of over 50% in size. Put shortly: (§2)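 Cells + reagent dispensed (600 cells/well, HEK293) → 5 h at 37 C/5% CO2 → 23 nL compound in DMSO pinned → 40 h at 37 C → luminescence read at 0, 8, 16, 24, 32, 40 h.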
The nature of assay [6]: A CellTox Green Cytotoxicity Assay to monitor cytotoxicity in HEK293 cells - 0 hour (AID 1224869). Further: nearly all actives have a fitted effect of over 50% in size. In outline:
(§3)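 Seeding of HEK293 cells together with cytotoxicity dye preceded a 5 h incubation at 37 C/5% CO2. Test compounds in DMSO were then added and fluorescence monitored across 40 h.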

The nature of assay [7]: qHTS RealTime-Glo MT Cell Viability Assay in HepG2 cells - 40 hour (AID 1224870). Further: nearly all actives have a fitted effect of over 50% in size. In outline: (§4)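 HepG2 cells (600/well) mixed with RealTime-Glo MT reagent, settled 5 h at 37 C/5% CO2 before compound addition. Nonlytic NanoLuc luminescence from viable-cell prosubstrate reduction read repeatedly during 40 h treatment at 37 C.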
Assay [8] can be described thus: A CellTox Green Cytotoxicity Assay to monitor cytotoxicity in HEK293 cells - 40 hour (AID 1224871). Further: nearly all actives have a fitted effect of over 45% in size. In outline:
as §3

Assay [9] is described as follows: qHTS RealTime-Glo MT Cell Viability Assay in HEK293 cells - 16 hour (AID 1224872). In outline:
as §2

A short description of assay [10]: qHTS RealTime-Glo MT Cell Viability Assay in HEK293 cells - 40 hour (AID 1224874). Further: nearly all actives have a fitted effect of over 50% in size. Further: potency means the concentration at half of the fitted maximal effect. Conditions: RealTime-Glo luminescence; max response: stronger effect = lower value. Put shortly:
(§5)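 Tox21 screen in HEK293 using RealTime-Glo MT chemistry, with cells and reagent co-dispensed. Luminescence proportional to viable cell number was captured at intervals during 40 h compound exposure at 37 C.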

Assay [11] can be described thus: A CellTox Green Cytotoxicity Assay to monitor cytotoxicity in HEK293 cells - 24 hour (AID 1224875). Further: nearly all actives have a fitted effect of over 45% in size. Put shortly: as §3
The nature of assay [12]: qHTS RealTime-Glo MT Cell Viability Assay in HepG2 cells - 32 hour (AID 1224877). Further: nearly all actives have a fitted effect of over 55% in size. Put shortly: as §1
Assay [13] in a line: A CellTox Green Cytotoxicity Assay to monitor cytotoxicity in HepG2 cells - 24 hour (AID 1224878). Further: nearly all actives have a fitted effect of over 45% in size. Further: potency means the concentration at half of the fitted maximal effect. Put shortly: (§6)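 Nonlytic assay: viable cells exclude the dye, so fluorescence scales with cell death. HepG2 at 600 cells/well, compounds added after 5 h, signal read across 40 h.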
Assay [14] in a line: A CellTox Green Cytotoxicity Assay to monitor cytotoxicity in HepG2 cells - 40 hour (AID 1224879). Further: nearly all actives have a fitted effect of over 40% in size. Further: potency means the concentration at half of the fitted maximal effect. Put shortly:
as §6

Assay [15] is described as follows: qHTS RealTime-Glo MT Cell Viability Assay in HEK293 cells - 0 hour (AID 1224880). Further: top concentration of the series differs between compounds; nearly all actives have a fitted effect of over 45% in size. Put shortly: as §5
Assay [16] is described as follows: qHTS assay to identify small molecule agonists of the hypoxia (HIF-1) signaling pathway - cell viability counter screen (AID 1224844; calls by dose curve; further: nearly all actives have a fitted effect of over 50% in size). In outline:
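Multiplexed with the HRE beta-lactamase assay, this viability read used CellTiter-Glo luminescence (30 min, RT) on HRE-bla ME-180 cells treated 17 hrs with compounds in 0.5% dialyzed FBS medium.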

Assay [17] is described as follows: qHTS assay to identify small molecule agonists of the estrogen related receptor (ERR) signaling pathway from Tox21 library (AID 1224849; calls by dose curve; further: nearly all actives have a fitted effect of over 15% in size). The conditions noted are these: ERR reporter cell line, ONE-Glo luciferase, 18 h; at 92.4 µM (top of the series) unless noted. In outline:
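Six hours post-seeding at 37 C/5% CO2, ERR cells receive DMSO-solubilised compounds; after 18 h at 37 C, ONE-Glo reagent is applied and luminescence recorded.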

Assay [18] can be described thus: qHTS RealTime-Glo MT Cell Viability Assay in HepG2 cells - 8 hour (AID 1224873). Further: nearly all actives have a fitted effect of over 55% in size. In outline:
as §4

Assay [19] can be described thus: A CellTox Green Cytotoxicity Assay to monitor cytotoxicity in HepG2 cells - 16 hour (AID 1224876). Further: nearly all actives have a fitted effect of over 45% in size. In outline: as §6
Assay [20] in a line: qHTS assay to identify small molecule antagonists of the estrogen related receptor (ERR) signaling pathway from Tox21 library (AID 1224848). Further: nearly all actives have a fitted effect of over 50% in size. In outline: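 Luminescent reporter read-out (ONE-Glo) from NTP's ERR cell line after 18 h treatment at 37 C with DMSO-dissolved Tox21 compounds; cells pre-plated 6 h beforehand at 2,000 per well.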

A number with no mark means an inactive call. Results filed as inconclusive are left out. Active and inactive are the calls of the source. Unless noted, the call rests on the fitted dose curve; in most records, active means well fitted curve in the direction sought with a large enough effect in the repeat runs; inconclusive means weak or mixed curves; inactive means no such curve, though single readings can be large; an effect the other way counts as inactive or inconclusive.
On the % scale 0 is the no-effect control and ±100 the full control effect.

For `CCCCCCOC(=O)CCC`, the Potency entry in assay [1], in assay [3], in assay [4], in [5], in assay [6] and in assay [7] was “inactive” in each case. Also, the Potency entry in [8], in assay [9], in [11], in assay [12], in assay [13] and in [14] was “inactive” in each case. In addition, in assay [15], the Potency entry is “inactive”. Also, the result in [2] was inactive. The max response in assay [10] was 6.13%.

Regarding `COC(Cc1ccccc1)OC`, the Potency entry in [1], in [3], in assay [4], in [5], in assay [6] and in assay [7] was “inactive” throughout. Moreover, the Potency result in [8], in assay [9], in assay [12], in assay [13], in [14] and in [15] was “inactive” throughout. Further, the outcome in [2] was inactive. Besides, the max response in assay [10] is 17.4%.

As for `CC(=O)[C@@]1(O)CC[C@H]2[C@@H]3C[C@H](C)C4=CC(=O)CC[C@]4(C)[C@H]3CC[C@@]21C`, the Potency entry in assay [16], in [3], in assay [4], in [6], in assay [7] and in assay [8] was “inactive” throughout. In addition, the Potency result in assay [18], in assay [11], in assay [19], in assay [12], in assay [13] and in assay [14] was “inactive” in each case. The activity change, positive = activation in [17] is -36.6% [at 42.5 µM]. Besides, the Potency in assay [10] is 19 µM (active).

With `CN1CCC(=C2c3ccccc3CCc3sccc32)CC1`, the Potency entry in assay [1], in assay [3], in assay [20], in assay [4], in assay [6] and in assay [7] was “inactive” in each case. Moreover, the Potency entry in assay [8], in assay [9], in [18], in assay [11] and in [12] was “inactive” throughout. Besides, the compound was classed as inactive in assay [2]. In assay [17], the activity change, positive = activation is -9.84% [at 42.5 µM]. For the same compound, the Potency in assay [13] and in [14] was 23.9 µM (active) throughout.

In the case of `CC(=O)N(CC(=O)N(C)C)c1ccccc1`, the Potency result in assay [1], in assay [3], in [20], in assay [4], in assay [5] and in [6] was “inactive” in each case. Besides, the Potency result in [7], in [8], in assay [9], in assay [18], in [11] and in [19] was “inactive” in each case. The Potency entry in assay [12], in assay [13] and in assay [15] was “inactive” throughout. In addition, in [2], the compound was called inactive. In [17], the activity change, positive = activation is 0.995% [at 42.5 µM]. Besides, in assay [10], the max response is 1.18%.

Take `C=CC(=O)OCCOC(=O)CCC(=O)O`: the Potency entry in assay [1], in assay [20], in assay [4], in assay [5], in [6] and in [7] was “inactive” in each case. Further, the Potency entry in assay [8], in assay [9], in assay [18], in [11], in assay [19] and in assay [12] was “inactive” throughout. The Potency entry in assay [13] and in [14] was “inactive” in each case. Also, in [2], the compound was called inactive. Also, the activity change, positive = activation in [17] was 67.1% (active). For the same compound, in assay [10], the max response is 19.5%.

Regarding `CC(=O)/C=C/C1C(C)=CCCC1(C)C` (configuration not stated), the Potency result in [1], in assay [3], in assay [4], in assay [5], in assay [6] and in [7] was “inactive” in each case. The Potency result in assay [8], in assay [9], in [18], in assay [11], in [12] and in assay [13] was “inactive” in each case. Moreover, in assay [14], the Potency result was “inactive”. Further, the result in assay [2] was inactive. For the same compound, the max response in assay [10] was 0%.

As to `O=C1CCCCCO1`, the Potency result in [16], in [3], in [4], in assay [5], in [6] and in assay [7] was “inactive” throughout. Also, the Potency entry in assay [8], in assay [9], in assay [18], in [11], in assay [19] and in [12] was “inactive” throughout. For the same compound, the Potency entry in [13] and in assay [14] was “inactive” throughout. Further, in [10], the max response is 10.5%.

For the compound `Nc1cnn([C@@H]2O[C@H](CO)[C@@H](O)[C@H]2O)c(=O)n1`, the Potency entry in [1], in assay [3], in [4], in [5], in assay [6] and in [8] was “inactive” each time. Also, the Potency entry in assay [9], in assay [18], in [11], in assay [19], in assay [12] and in assay [13] was “inactive” throughout. Further, the Potency result in assay [14] and in [15] was “inactive” each time. The compound was classed as inactive in assay [2]. Besides, in assay [10], the max response is -6.05%.

For the compound `CC(=O)c1ccc2c(c1)[C@H](NC(=O)c1ccc(F)cc1)[C@@H](O)C(C)(C)O2`, the Potency entry in assay [1], in assay [3], in assay [4], in assay [5], in [6] and in [7] was “inactive” each time. Further, the Potency entry in assay [8], in [9], in assay [18], in [19], in assay [12] and in [13] was “inactive” each time. Further, the Potency result in assay [14] and in assay [15] was “inactive” in each case. In addition, the call in [2] was inactive. The max response in assay [10] was -0.992%.

Consider `O=C1c2cccc(O)c2C(=O)c2c(O)cc(CO)cc21`, for which the Potency entry in [1], in assay [3], in [4], in assay [6], in assay [7] and in [8] was “inactive” throughout. Further, the Potency entry in assay [18], in assay [11], in assay [12], in assay [13], in assay [14] and in assay [15] was “inactive” in each case. Also, in [2], the outcome was inactive. Besides, the activity change, positive = activation in assay [17] was -22.2%. Moreover, in assay [10], the max response was 29.8%.

In the case of `COc1ccc(C(C)=O)cc1`, the Potency entry in assay [1], in assay [3], in assay [4], in [5], in [6] and in assay [7] was “inactive” throughout. For the same compound, the Potency entry in [8], in assay [9], in [18], in [11], in assay [19] and in [12] was “inactive” throughout. The Potency entry in assay [13], in assay [14] and in [15] was “inactive” each time. Besides, the call in [2] was inactive. Also, the max response in [10] is 21.1%.
